In the library only some 17% were active in any assay of this set; here they are far more common.
S2 tox: cell viability loss in ATXN counter-screen | S2 cells (HEK-293 line with an ATXN2-luciferase reporter) viability, CellTiter-Fluor protease fluorescence, 24 h | Potency, µM (titrated, usually from 56.7 µM), usual class: cytotoxic | 400,000 compounds, 0.49% hits; also: nearly all actives have a fitted effect of over 40% in size
HepG2 tox: HepG2 cytotoxicity, counter-screen for TGF-b inhibitors; HepG2 CAGA-GFP viability, ATP luminescence, 18 h; Potency, µM (top dose mostly 46.1 µM), actives largely listed as cytotoxic; 410,000 compounds, 0.76% hits; AID 588856
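CellTiter-Glo luminescence gave cytotoxicity after 18 hours at 37 degrees C. The cells were HepG2 CAGA-GFP in 1% FBS DMEM, stimulated with 500 pg/mL TGF-beta after compound addition. %Activity was normalised to no-cell wells (complete cell-killing) and DMSO (no toxicity), and curves were fitted and classified.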
TDP1 cell noCPT: qHTS for Inhibitors of human tyrosyl-DNA phosphodiesterase 1 (TDP1): qHTS in cells in absence of CPT; DT40 Tdp1-/- hTDP1 cells, no CPT, ATP luminescence, 48 h; Potency, µM (series often up to 46.2 µM), hits mostly inhibitors; 420,000 compounds, 15% hits; AID 686978, 2013; also: nearly all actives have a fitted effect of over 55% in size
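Chicken DT40 Tdp1-/- cells stably complemented with human TDP1 were seeded at 400 cells/well with DMSO in place of 20 nM camptothecin. After compound pinning, cells grew at least 48 hr at 37 °C; viability read by CellTiter-Glo luminescence.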
TGFb SMAD3 inh: inhibitors of TGF-b signaling | HepG2 CAGA-GFP TGF-b/SMAD3 reporter, GFP fluorescence, 18 h; TGF-beta stimulated, 500 pg/mL final | Potency, µM (series often up to 46.1 µM), usual class: inhibitors | 410,000 compounds, 1.2% hits | AID 588855; also: nearly all actives have a fitted effect of over 65% in size
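HEPG2 CAGA-GFP reporter cells (1000/well, DMEM with 1% FBS) received compounds, then recombinant TGF-beta at 500 pg/mL final for 18 hours at 37 degrees C. Per-cell GFP summed per well was normalised to unstimulated and stimulated DMSO controls before curve fitting.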
DT40 TDP1 CPT: DT40-hTDP1 cell growth loss with CPT; chicken DT40 Tdp1-/-;hTDP1 cells + 20 nM CPT, ATP luminescence, 48 h; Potency, µM (highest dose often 46.2 µM), hits mostly inhibitors; 420,000 compounds, 12% hits; AID 686979; also: nearly all actives have a fitted effect of over 55% in size
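Cell growth measured by CellTiter-Glo luminescence after a minimum 48 h, 37 C compound exposure with 20 nM CPT in Tdp1-knockout DT40 cells stably expressing hTDP1, seeded 400/well; qHTS titration format.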
ATXN2 expr inh: inhibitors of ATXN2 expression. HEK-293 ATXN2-luciferase reporter, luminescence, 24 h. Potency, µM (series often up to 57 µM), actives largely listed as inhibitors. 360,000 compounds, 0.72% hits. AID 1745845; also: nearly all actives have a fitted effect of over 55% in size
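qHTS (up to 57 uM final) was run with 24 h compound exposure of reporter cells at 37 °C. Each well was multiplexed: SteadyGlo luminescence measured ATXN2-luciferase expression after a fluorogenic Gly-Phe-AFC viability readout (25 uM final).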
Numbers stand for hits; 0 = inactive; ? = inconclusive; - = no result shown; [ ] = dose if it differs, or a comment. Calls follow the shape of the dose curve; as a rule, active = well fitted curve in the direction sought with a large enough effect; inconclusive = small, poorly fitted or top-dose-only effect, or another doubt; inactive = no such curve, though single readings can be large; an effect the other way counts as inactive or inconclusive.

SMILES	S2 tox	HepG2 tox	TDP1 cell noCPT	TGFb SMAD3 inh	DT40 TDP1 CPT	ATXN2 expr inh
Cc1noc(C)c1-c1ccc(C(=O)NCC(C)C)c2occc12	0	0	?	0	?	0
O=[N+]([O-])c1cccc(/C=N/N2CCN(c3ccccn3)CC2)c1	?	0	?	0	?	0
O=C(CN1C(=O)C2(SCC(=O)N2c2cccc(Cl)c2)c2ccccc21)NC1CCCCC1 (configuration not stated)	0	0	18.4µM	0	16.4µM	0
O/N=C1\CCC\C1=C/c1ccco1	0	0	0	0	0	0
COCCC1CCCCN1Cc1nc(N2CCCCC2)c2cc(OC)c(OC)cc2n1 (configuration not stated)	0	-	0	-	0[9.04 µM]	-
Nc1ncnc2c1ncn2[C@@H]1O[C@H](C(=O)Nc2ccc(C(=O)N3CCCCC3)cc2)[C@@H](O)[C@H]1O	0	0	0	0	0	0
CCn1c(SCC(=O)Nc2cc(OC)ccc2OC)nc2c(c1=O)SCC2	0	0	26µM	0	?	0
COc1ccccc1Nc1c2c(nc3ccc(NC(=O)/C=C/c4cccc(OC)c4OC)cc13)CCCC2	-	0	4.1µM	?	3.3µM	-
O=C(/C=C/Nc1ccccc1)c1ccc(Cl)cc1Cl	0	0	?	?	0	-
O=[N+]([O-])c1cccc(COc2cccc(CN3CCCC3)c2)c1	0	0	?	0	?	0
COC(=O)c1ccccc1NC(=O)c1cnn2c1NC(=C1CC1)C=C2C(F)F	-	0	?	0	?	-
CC(NC(=S)Nc1ccc(OC(F)F)c(Cl)c1)C(C)(C)C (configuration not stated)	0	0	?	13µM	?	0[11.3 µM]
COc1ccc(-c2cc(C(=O)Oc3ccc(C)cc3)c3ccccc3n2)cc1	0	0	?	0	?	0
CC(=O)Nc1nnc(SCC(=O)NC2CCCC2)s1	0	0	0	0	0	0
CC(=O)Nc1ccc(NC(=O)C(C)OC(=O)c2cccc(S(=O)(=O)N3CCCC3)c2)cc1 (configuration not stated)	0	0	0	0	0	0
O=C1N(c2ccccc2C(F)(F)F)O[C@@]1(c1ccccc1)C1CCCCC1	0	0	?	0	13µM	0
COc1ccc(CN(C(=O)c2ccc3c(c2)OCCO3)C(C(=O)NC2CCCCC2)c2ccc3ncccc3c2)cc1 (configuration not stated)	0	0	18µM	0	?	0
O=C(NCCCN1CCN(c2ccccc2F)CC1)C1CCC(=O)N1C1CCCC1 (configuration not stated)	?	0	0	0	0	0
COc1cccc(CNC(=O)CCS(=O)(=O)c2ccccc2Cl)c1	-	0	0	0	0	-
COc1ccc(-c2[nH]ncc2CN2CCN(c3ccc(F)cc3)CC2)cc1	0	0	0	?	0	-
CCN1CCCC1CNC(=O)c1cnn(-c2nccc(-c3ccccc3F)n2)c1C (configuration not stated)	0	-	0	-	0	-
Cc1ccc(NC(=O)C2CCCN(S(=O)(=O)c3cn(C(C)C)cn3)C2)c(C)c1 (configuration not stated)	0	0	0	?	0	0
COc1cccc(NC(=O)N(Cc2c[nH]c3ccccc23)C2CCCCC2)c1	?	0	18µM	?	8.2µM	0
COCc1c(C(=O)NCc2ccccc2CN2CCCC2)oc2ccccc12	0	0	0	0	0	0
Cc1ccc(NC(=O)c2cn(-c3ccccc3)nc2-c2ccccc2)cc1	0	0	?	?	?	0
SMILES	S2 tox	HepG2 tox	TDP1 cell noCPT	TGFb SMAD3 inh	DT40 TDP1 CPT	ATXN2 expr inh
CCOc1ccc(C(=O)NCCn2cc(SCC(=O)Nc3ccccc3)c3ccccc32)cc1	?	0	23µM	10µM	?	?
Cc1ccc(S(=O)(=O)NCc2ccncc2)cc1	0	0	3.7µM	?	4.1µM	0
CC1(C(=O)NS(=O)(=O)C2CC2)CCN(C(=O)C2(c3ccc(Cl)cc3)CCCC2)C1 (configuration not stated)	0	0	0	0	0	0
OC(c1ccc(F)cc1)c1nc(-c2cc3ccccc3o2)cs1 (configuration not stated)	0	0	?	0	?	0
Cc1ccc(NC(=O)CN2CCC(NC(=O)C3CCCCC3)CC2)c(Br)c1	0	0	20.6µM	0	?	-
COc1cccc(C(=O)COc2ccccc2-c2ccccc2)c1	0	0	?	0	0	0
COc1cccc(OCCn2cc(C(=O)c3ccco3)c3ccccc32)c1	0	0	16µM	?	16µM	0
O=C(CSc1nc(-c2ccco2)cc(C(F)(F)F)n1)Nc1ccc(C(=O)N2CCCCC2)cc1	0	0	6.5µM	0	7.3µM	0
COc1ccccc1/C=N/n1c(N)c(C(=O)NC2CCCCC2)c2nc3ccccc3nc21	0	0	?	0	?	0
C1=Cc2ccccc2/C1=C(\Cc1ccncc1)Oc1ccncc1	-	0	14.1µM	0	11.2µM	-
Cn1nc(C(=O)NC(C)(C)C)c2ccccc21	0	0	0	0	0	0
CCCCC[C@H](O)CC[C@H]1[C@H](O)CC(=O)[C@@H]1CCCCCCC(=O)O	-	-	0[4.12 µM]	-	0[4.12 µM]	-
CCN(CC)C(=O)c1cccc(-c2csc(C(O)c3ccc(F)c(OC)c3)n2)c1 (configuration not stated)	?	0	16µM	?	18µM	?
CN(C(=O)c1cccc(NC(=O)Cc2ccc(NC(=O)C3CCN(C(=O)CCc4ccccc4)CC3)cc2)c1)C1CCC1	0	0	13µM	?	13µM	0
CCOC(=O)c1c(N2C(=O)CC(Sc3ccccc3C(=O)O)C2=O)sc2c1CCCC2 (configuration not stated)	0	0	15µM	0	15µM	0
O=C(CSc1cccc(C(F)(F)F)c1)Nc1cc(S(=O)(=O)N2CCCC2)ccc1Cl	?	0	0	0	0	0
COc1ccc(C2=NCC(CSc3nnc(-c4ccc5c(c4)OCO5)o3)S2)cc1 (configuration not stated)	?	0	?	?	?	0
O=c1nc(N2CCCCC2)nc(Nc2ccccc2)[nH]1	?	0	0	0	?	0
CC1=C(C(=O)Nc2cccc(C)c2C)C(c2cccs2)NC(=S)N1 (configuration not stated)	0	0	?	0	?	0
CC(=O)Nc1ccc(NC(=O)c2ccc3c(c2)CCN3S(C)(=O)=O)cc1	0	0	0	0	0	0
C[C@H](O)[C@@H]1C(=O)N2CCc3c([nH]c4ccccc34)[C@@H]2C[C@@H]1N(C)C(=O)Nc1cccc2ccccc12	0	0	?	?	?	0
COc1cc2c(cc1NC(=O)c1cc(-c3ccncc3)nc3ccccc13)oc1ccccc12	0	0	?	0	20.6µM	?

Screening results as filed in PubChem.
